Assay results: the supplement of paper PMC10127200
Where a name gives a salt, the structure may show the parent alone.

What was measured:
Assay in all cases: Euclidean distance of Cell Painting phenotypic profile (signed KS, 77 features) to DMSO centroid (dimensionless distance); 5 or 10 uM (library dependent); higher = stronger phenotypic change vs DMSO (phenoactivity)
Conditions in all cases: 48 h
786-O = test system: 786-O
Outline: (§1)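 Phenoactivity is defined as the Euclidean distance from a compound profile to the median vehicle profile. Each profile comprised 77 Harmony features, scored as signed Kolmogorov-Smirnov statistics versus same-plate vehicle wells, then plate-position corrected, correlation-weighted and replicate-averaged at the top dose. Five cancer lines and one healthy fibroblast line were exposed to library compounds for 48 h at 10 or 5 uM (0.1% DMSO final).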

A549 = test system: A549
Outline: as §1

DU145 = test system: DU145
Outline: as §1

FB = test system: FB
Outline: as §1

HEPG2 = test system: HEPG2
Outline: as §1

OVCAR4 = test system: OVCAR4
Outline: as §1

SMILES | Euclidean distance (786-O) | Euclidean distance (A549) | Euclidean distance (DU145) | Euclidean distance (FB) | Euclidean distance (HEPG2) | Euclidean distance (OVCAR4)
CCc1nc2c(C)cc(N3CCN(CC(=O)N4CC(O)C4)CC3)cn2c1N(C)c1nc(-c2ccc(F)cc2)c(C#N)s1 [Ziritaxestat (GLPG1690)] | 1.57 | 1.31 | 0.685 | 2.02 | 1.42 | 1.68
Cc1ccc(/C(=C\CN2CCCC2)c2cccc(/C=C/C(=O)O)n2)cc1 [Acrivastine] | 1.08 | 0.966 | 1.03 | 0.976 | 0.729 | 1.02
COc1cc(/C=C/C(=O)CC(=O)/C=C/c2ccc(O)c(OC)c2)ccc1O [Curcumin] | 1.77 | 2.12 | 1.22 | 3.06 | 2.02 | 1.2
CCOc1nc2cccc(C(=O)O)c2n1Cc1ccc(-c2ccccc2-c2nnn[nH]2)cc1 [Candesartan] | 2.07 | 1.74 | 1.69 | 3.34 | 0.856 | 1.84
CC[C@H](Nc1ncnc2[nH]cnc12)c1nc2cccc(F)c2c(=O)n1-c1ccccc1 [CAL-101 (Idelalisib. GS-1101)] | 1.28 | 0.736 | 1.32 | 1.79 | 0.747 | 1.56
CC[C@]12CCCN3CCc4c(n(c5ccccc45)[C@@](O)(C(=O)OC)C1)[C@@H]32 [Vincamine] | 1.3 | 1.33 | 0.578 | 0.795 | 0.91 | 1.18
CCN1CC(CCN2CCOCC2)C(c2ccccc2)(c2ccccc2)C1=O (configuration not stated) [Doxapram HCl] | 0.672 | 0.512 | 0.481 | 0.699 | 0.498 | 0.962
CC1(C)S[C@@H]2[C@H](NC(=O)Cc3ccccc3)C(=O)N2[C@H]1C(=O)O [Penicillin G Sodium] | 1.04 | 0.576 | 1.12 | 0.979 | 0.871 | 1.93
Nc1ccc(S(N)(=O)=O)cc1 [Sulfanilamide] | 0.866 | 0.563 | 0.913 | 0.819 | 0.645 | 1.21
C#C[C@]1(O)CC[C@H]2[C@@H]3CCC4=CC(=O)CC[C@@H]4[C@H]3CC[C@@]21C [Norethindrone] | 1 | 0.864 | 0.791 | 1.2 | 0.575 | 1.29
CC(=O)O[C@H]1C[C@@]2(C)[C@@H](C[C@@H](O)[C@H]3[C@@]4(C)CC[C@@H](O)[C@@H](C)[C@@H]4CC[C@@]32C)/C1=C(\CCC=C(C)C)C(=O)O [Fusidine] | 0.63 | 0.807 | 0.822 | 0.84 | 0.634 | 1.3
C1COC(NC(C2CC2)C2CC2)=N1 [Rilmenidine Phosphate] | 1.48 | 0.742 | 1.06 | 1.07 | 1.13 | 1.02
CC(=O)[C@]1(O)Cc2c(O)c3c(c(O)c2[C@@H](O[C@H]2C[C@H](N)[C@H](O)[C@H](C)O2)C1)C(=O)c1ccccc1C3=O [Idarubicin HCl] | 5.7 | 4.85 | 4.5 | 4.44 | 5.24 | 6.18
N[C@H]1C[C@@H]1c1ccc(-c2cccc(O)c2)cc1 | 1.26 | 1.27 | 1.07 | 1.18 | 0.624 | 1.45
CC(C)(C)c1nc(-c2cccc(NS(=O)(=O)c3c(F)cccc3F)c2F)c(-c2ccnc(N)n2)s1 | 1.53 | 1.16 | 1.31 | 3.02 | 1.45 | 1.03
CC(O)c1cc(C(=O)N[C@@H](C)Cn2ccc(-c3ccc(C#N)c(Cl)c3)n2)n[nH]1 (some centres not stated) [Darolutamide (ODM-201)] | 0.846 | 0.505 | 1.04 | 1.05 | 0.543 | 0.668
CCC[C@@H]1C[C@@H](C(=O)N[C@@H]([C@H]2O[C@H](SC)[C@H](O)[C@@H](O)[C@H]2O)[C@H](C)Cl)N(C)C1 [Clindamycin HCl] | 1.06 | 0.576 | 0.99 | 0.761 | 0.82 | 0.755
O=C(O)c1cn(C2CC2)c2cc(N3CCNCC3)c(F)cc2c1=O [Ciprofloxacin hydrochloride hydrate] | 1.39 | 0.835 | 0.784 | 1.29 | 0.735 | 1.87
CC(=O)OCC[N+](C)(C)C [Acetylcholine Chloride] | 1.02 | 0.848 | 1.22 | 1 | 0.549 | 1.13
Nc1nc(N)c2nc(-c3cccc(O)c3)cnc2n1 | 0.828 | 1.47 | 1.28 | 2.43 | 0.858 | 1.9
Cc1ccc(C(=O)N(CCCN)[C@@H](c2nc3cc(Cl)ccc3c(=O)n2Cc2ccccc2)C(C)C)cc1 | 3.64 | 3.18 | 4.25 | 2.49 | 3.84 | 3.78
O=C(O[C@H]1CN2CCC1CC2)N1CCc2ccccc2[C@@H]1c1ccccc1 [Solifenacin succinate] | 1.31 | 1.56 | 1.17 | 2.68 | 2.17 | 1.98
CC(C)c1nc(CN(C)C(=O)N[C@@H](CCN2CCOCC2)C(=O)N[C@H](CC[C@H](Cc2ccccc2)NC(=O)OCc2cncs2)Cc2ccccc2)cs1 [Cobicistat (GS-9350)] | 2.05 | 2.31 | 1.67 | 1.66 | 1.23 | 1.96
NC(=O)c1noc([C@H](CCCC2CCCCC2)CC(=O)NO)n1 | 1.23 | 0.66 | 0.701 | 1.25 | 0.93 | 0.933

SMILES | Euclidean distance (786-O) | Euclidean distance (A549) | Euclidean distance (DU145) | Euclidean distance (FB) | Euclidean distance (HEPG2) | Euclidean distance (OVCAR4)
COc1cc2ncnc(Nc3cccc(Cl)c3)c2cc1OC [AG-1478 (Tyrphostin AG-1478)] | 1.39 | 1.29 | 1.45 | 1.21 | 0.941 | 0.649
O=c1cc(N2CCOCC2)oc2c(-c3cccc4c3sc3ccccc34)cccc12 | 3.24 | 2.66 | 2.15 | 3.31 | 2.73 | 1.93
Cc1cccc(C)c1NC(=O)C1CCCCN1C (configuration not stated) [Mepivacaine HCl] | 1.26 | 0.773 | 0.454 | 1.28 | 0.483 | 0.914
O=C1Cc2cc(CCN3CCN(c4nsc5ccccc45)CC3)c(Cl)cc2N1 [Ziprasidone HCl] | 1.99 | 1.47 | 1.15 | 1.3 | 0.985 | 1.64
Cc1cc(O)c2c(c1)C(=O)c1cc(O)cc(O)c1C2=O [Emodin] | 1.3 | 1.13 | 1.01 | 1 | 1.85 | 0.712
O=C(Nc1cccc2cccnc12)c1ccc(N2C(=O)[C@@H]3[C@H](C2=O)[C@@H]2C=C[C@H]3C2)cc1 [IWR-1-endo] | 1 | 1.06 | 1.39 | 1.64 | 1.53 | 1.54
C#CCC(Cc1cnc2nc(N)nc(N)c2n1)c1ccc(C(=O)N[C@@H](CCC(=O)O)C(=O)O)cc1 (some centres not stated) [Pralatrexate] | 1.51 | 2.98 | 0.922 | 1.25 | 1.73 | 2.44
NC12CC3CC(CC(C3)C1)C2 [Amantadine HCl] | 1.14 | 0.94 | 1.01 | 0.961 | 0.485 | 0.875
CC(C)CC(=O)Nc1cncc(-c2ccc3[nH]nc(-c4nc5cncc(-c6cccc(F)c6)c5[nH]4)c3c2)c1 | 5.07 | 2.79 | 4.73 | 4.58 | 4.73 | 3.42
Cc1ccc(S(=O)(=O)NC(=O)NN2CC3CCCC3C2)cc1 (configuration not stated) [Gliclazide] | 1.36 | 0.771 | 1.24 | 1.14 | 1.07 | 1.65
CCOC(=O)CCC(=O)O[C@H]1[C@H](O[C@@H]2[C@@H](C)[C@H](O[C@H]3C[C@@](C)(OC)[C@@H](O)[C@H](C)O3)[C@@H](C)C(=O)O[C@H](CC)[C@@](C)(O)[C@H](O)[C@@H](C)C(=O)[C@H](C)C[C@@]2(C)O)O[C@H](C)C[C@@H]1N(C)C [Erythromycin Ethylsuccinate] | 1.09 | 0.82 | 1.09 | 1.04 | 0.715 | 1.3
CC(=O)NS(=O)(=O)c1ccc(N)cc1 [Sulfacetamide] | 1.08 | 0.619 | 1.45 | 1.07 | 0.298 | 1.01
CCCCCN(C)CCC(O)(P(=O)(O)O)P(=O)(O)O [Ibandronate sodium] | 1.42 | 1.09 | 0.856 | 1.59 | 1.38 | 1.49
CC(C)Nc1cccnc1N1CCN(C(=O)c2cc3cc(NS(C)(=O)=O)ccc3[nH]2)CC1 [Delavirdine (mesylate)] | 1.18 | 0.811 | 2.31 | 1.56 | 0.607 | 1.51
OC[C@@H](O)[C@@H](O[C@@H]1O[C@H](CO)[C@H](O)[C@H](O)[C@H]1O)[C@H](O)[C@@H](O)CO [Lactitol] | 0.637 | 0.843 | 0.537 | 0.733 | 0.29 | 1.17
Cn1c(=O)c2c(ncn2CC2OCCO2)n(C)c1=O [Doxofylline] | 1.15 | 0.81 | 0.772 | 0.965 | 0.408 | 1.15
O=c1ccc2ccc(OCCCCN3CCN(c4cccc5sccc45)CC3)cc2[nH]1 [Brexpiprazole] | 1.47 | 1.82 | 2.84 | 1.52 | 2.28 | 1.15
O=C1C[C@@H](c2ccc(O)cc2)Oc2cc(O)cc(O)c21 [Naringenin] | 0.882 | 1.06 | 0.744 | 1.06 | 0.936 | 1.11
COc1cc2nccc(Oc3ccc(NC(=O)Nc4cc(C)on4)c(Cl)c3)c2cc1OC [Tivozanib (AV-951)] | 2.03 | 2.81 | 1.83 | 2.67 | 2.21 | 2.39
Nc1ccc(S(=O)(=O)c2ccc(N)cc2)cc1 [Dapson] | 1.45 | 2.62 | 2.45 | 1.64 | 0.497 | 1.8
CCCc1nn(C)c2c(=O)[nH]c(-c3cc(S(=O)(=O)N4CCN(C)CC4)ccc3OCC)nc12 [Sildenafil Citrate] | 1.87 | 1.4 | 1.4 | 0.899 | 0.957 | 1.28
Cc1coc2c1C(=O)C(=O)c1c-2ccc2c(C)cccc12 [Tanshinone I] | 1.41 | 0.593 | 1.07 | 1.35 | 1.25 | 1.18
Cc1ccc([N+](=O)[O-])cc1S(=O)(=O)N(C)/N=C/c1cnc2ccc(Br)cn12 | 3.41 | 4.67 | 2.87 | 2.69 | 2.06 | 4.4
